Source: PubChem BioAssay (several laboratories)
Granule exo inh: blocks lytic granule exocytosis. 360,000 compounds, 0.66% hits. AID 651702. inhibition, % at 10 µM. TALL-104 LAMP-1 surface exposure, flow cytometry; cells stimulated with thapsigargin and PMA;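 active means inhibition above about 55%, limit read from the data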
GASC-1 inh: human JMJD2C demethylase inhibition; inhibition, % at 2.35 µM; 330,000 compounds, 0.069% hits; Q9H3R0; GST-JMJD2C(1-420) H3K9me3 demethylation, DELFIA europium;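 active means more than half of a compound's replicate wells show inhibition beyond 50%, single wells judged on their own value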;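 further: signal counts dimethyl H3K9 product captured on neutravidin plate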
M18AAP inhibitor: PfM18AAP enzyme inhibition | recombinant PfM18AAP, H-Glu-NHMec fluorogenic cleavage | AID 1822 | 290,000 compounds, 1.2% hits | inhibition, % at 7.35 µM;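 active means inhibition above the campaign mean inhibition over all tested compounds plus 3 SD, cut at about 28% in these data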
SMARCA2 act: activators of SMARCA2 function. MG213 cells, MMTV-luciferase reporter, dexamethasone, overnight. activation, % at 9.1 µM. 370,000 compounds, 1% hits; in the data active means activation above about 7.8%
ALR H2O2 inh: human ALR oxidase inhibition via reduced H2O2; P55789; purified ALR, DTT oxidation, H2O2 HRP-luminol luminescence; inhibition, % (no concentration beside the values); 290,000 compounds, 3.8% hits;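 active means mean replicate inhibition above about 79%, with every replicate also reaching it, limit read from the data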
Target sequence (P55789 whole entry, looked up): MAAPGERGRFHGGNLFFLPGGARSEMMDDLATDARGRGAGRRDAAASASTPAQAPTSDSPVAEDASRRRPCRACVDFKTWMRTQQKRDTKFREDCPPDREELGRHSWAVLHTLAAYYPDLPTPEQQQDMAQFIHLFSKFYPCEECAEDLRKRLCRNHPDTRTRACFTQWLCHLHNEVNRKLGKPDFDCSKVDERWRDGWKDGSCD
beta cell repl: induces beta-cell replication in MIN6 cells; 330,000 compounds, 0.29% hits; MIN6 cells proliferation, ATPlite luminescence, 48 h; cells starved in 0.2% serum; 100% = growth in 10% serum; AID 2380; proliferation, % at 10 µM;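 active means compounds whose signal lies at least 3.5 SD above the mean of all wells on their plate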
A number is an active result; n = inactive; u = inconclusive; x = not tested or not shown; ! = not confirmed by another sample. A selection: hits, their analogues and other compounds. The true share with any hit is near 5.4%.

SMILES | Granule exo inh | GASC-1 inh | M18AAP inhibitor | SMARCA2 act | ALR H2O2 inh | beta cell repl
Cc1oc(-c2ccc(Cl)cc2)nc1CS(=O)CC(=O)NCc1cccs1 (configuration not stated) | n | n | n | n | 99 | n
COc1ccc(NC2=C(NCCO)C(=O)c3ccccc3C2=O)cc1 | n | n | n | n | n | n
OC(c1ccccc1)(c1ccccc1)C1CCN(CCCOc2cc(F)cc(F)c2)CC1 | x | x | x | n | x | x
COc1cccc(C(=O)Nc2ccc(C(=O)NCC3COc4ccccc4O3)cc2)c1 (configuration not stated) | x | x | x | n | x | x
CN(C)c1ccc(/C=C/c2nnnn2-c2ccccc2)cc1 | n | n | n | n | 99 | n
Cc1nc2c(-c3ccccc3)c(C)nn2c(C)c1CCC(=O)NCc1ccco1 | n | n | n | n | x | n
C/C(=C/c1[nH]c(N)[n+](CC2CC2)c1Cc1ccccc1)Cn1[nH]c(=O)n(-c2ccccc2)c1=O | x | x | x | n | x | x
O=S(=O)(Nc1cc(Sc2cccc3cccnc23)c(O)c2ccccc12)c1ccc(F)cc1 | x | n | n | n | x | x
NC(=O)C1CCN(c2nc(-c3ccc4occc(=O)c4c3)cs2)CC1 | n | n | x | n | 98.8 | n
Nc1[nH]c(C(=O)c2ccccc2)c(-c2cccc3ccccc23)c1C(=O)NC1CCCCC1 | x | x | x | n | x | x
COCCCN1C(=O)[C@H](CC(=O)N2CCCC2)[C@]2(C(=O)OC)CCCCC=C12 | x | x | x | n | x | x
O=C(CSc1n[nH]c(=O)[nH]c1=O)Nc1ccc(SC(F)F)cc1 | n | n | x | n | 99 | n
COc1ccc(C(O)c2nc(-c3cc(F)cc(Cl)c3)cs2)cc1 (configuration not stated) | n | x | x | n | x | x
CCCc1nn2c(N)c(/C=C3\C=Nc4ccccc43)c(=O)nc2s1 | n | n | n | n | 92! | n
CCn1c(C)nc2cc(C(=O)N/N=C/c3ccc(O)cc3)ccc21 | n | n | n | n | 99.1 | n
O=C(NCc1ccccc1)C(=O)Nc1nc(C23CC4CC(CC(C4)C2)C3)cs1 | n | n | n | n | x | n
COC(=O)[C@@]12CCCCC3=C1N(CCC3)C(=O)[C@H]2CC(=O)NCCc1ccccc1OC | x | x | x | n | x | x
Cc1cccc(C(=O)NC(=S)NNC(=O)c2ccc(Cl)cc2)c1 | n | n | n | n | 96 | x
Cc1ccc(-c2cc(-c3nnc(SCc4cccc5ccccc45)n3N)[nH]n2)cc1 | x | x | x | n | x | x
O=C(NCCN1C(=O)C2C3C=CC(C3)C2C1=O)c1cc(Cl)cc(Cl)c1 (configuration not stated) | x | x | x | n | x | x
C/C(=N\NC(=O)c1ccc(C)cc1C)c1ccc2c(c1)Nc1ccccc1S2 | n | n | n | 11 | n | n
CC1(C(=O)NS(=O)(=O)c2cccc(F)c2)CCN1C(=O)CC1CCCCC1 (configuration not stated) | n | x | x | n | x | x
O=C(O)c1ccc(-c2ccco2)n1Cc1ccccc1 | n | n | n | n | 99 | n
CN1CCOc2c1cnn(CCO)c2=O | n | x | x | n | x | x
COc1ccc(CNc2ncc(-c3ccccc3)n2C)c(OC)c1OC | n | n | n | n | n | n
SMILES | Granule exo inh | GASC-1 inh | M18AAP inhibitor | SMARCA2 act | ALR H2O2 inh | beta cell repl
COc1ccc2[nH]c(=O)c(CN(C(=O)c3ccccn3)C3CCCCC3)cc2c1 | n | n | n | n | 99.0 | n
Nc1nc(N2CCN(Cc3ccccc3)CC2)n[nH]1 | n | n | n | n | u | n
Cc1ccnc(SCC(=O)c2ccc(Br)s2)n1 | n | n | n | n | 85 | n
Clc1ccc(-c2cn3cc(Cl)ccc3n2)cc1 | n | n | n | n | n | n
COC(=O)c1sc(-c2ccc(C(C)(C)C)cc2)cc1NC(=O)COCC(=O)O | n | n | n | n | 98 | n
CC(=O)Nc1ccc(SCC(=O)NC(=O)c2ccc(S(=O)(=O)N(C)C)cc2)cc1 | n | n | x | n | 98.6 | n
Cc1ccc(C(=O)CSc2nnc(-c3ccccn3)n2-c2ccccc2)cc1 | x | x | x | n | x | x
Oc1ccccc1C(=S)N1CCN(c2cccc(Cl)c2)CC1 | n | n | 30 | n | n | n
CCn1c(CNc2ccc(Cl)cc2)nnc1SCCN1CCCCC1 | n | n | n | n | 98 | n
